High-throughput results (PubChem)
M1 PAM: human M1 muscarinic receptor positive allosteric modulators, primary screen, CHO-K1 cells, Fluo-8 calcium fluorescence, 1536-well. Muscarinic acetylcholine receptor M1 (Homo sapiens), P11229. CHO-K1 hM1, ACh EC20; 0% = ACh EC20, 100% = maximal ACh. activation, % at 3 µM. 360,000 tested, 0.088% active. AID 588819, 2011; in the data active = activation above about 19%, passing the limit was not always enough
Target sequence (P11229 whole entry, looked up): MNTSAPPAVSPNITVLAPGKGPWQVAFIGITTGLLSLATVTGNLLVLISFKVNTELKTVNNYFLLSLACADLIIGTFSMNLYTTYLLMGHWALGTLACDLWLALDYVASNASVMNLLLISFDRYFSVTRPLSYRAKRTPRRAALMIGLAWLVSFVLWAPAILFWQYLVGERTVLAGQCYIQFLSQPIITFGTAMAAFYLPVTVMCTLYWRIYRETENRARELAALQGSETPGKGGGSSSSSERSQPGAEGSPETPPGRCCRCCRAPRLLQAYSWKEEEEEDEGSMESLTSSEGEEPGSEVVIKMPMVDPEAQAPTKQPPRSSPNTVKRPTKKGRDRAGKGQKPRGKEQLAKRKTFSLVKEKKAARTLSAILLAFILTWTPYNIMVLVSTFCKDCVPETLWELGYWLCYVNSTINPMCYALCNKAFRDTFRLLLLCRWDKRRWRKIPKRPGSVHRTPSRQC
CHO-K1 Ca antag: counter-screen for M1 antagonists: effect in parental CHO-K1 cells. ATP-induced calcium, Fluo-8 fluorescence. inhibition, % at 3 µM. 360,000 tested, 0.6% active. AID 602250;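 active = inhibition above a per-plate cutoff, the plate's mean sample inhibition plus 3 SD, cut at about 24% in these data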
CHRM1 antagonist: human M1 muscarinic receptor antagonists, primary screen, CHO-K1 cells, Fluo-8 calcium fluorescence, 1536-well; inhibition, % at 3 µM; 360,000 tested, 1.3% active; CHO-K1 hM1, ACh EC80 antagonist;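 active = percent inhibition above its own plate's cutoff, namely the mean of that plate's compound wells plus 3 SD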;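 also: peak over basal fluorescence ratio during 140 s after agonist addition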
CHO-K1 Ca PAM: nonselective calcium activators in parental CHO-K1 cells, primary screen, counter-screen for M1 PAM project, cell-based, Fluo-8 calcium fluorescence, full deck, 1536-well | ATP EC20; 0% at ATP EC20, 100% at ATP max | activation, % at 3 µM | 360,000 tested, 0.02% active | AID 602247, 2012;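 active = activation above the run cutoff, the mean activation of all test compounds plus 3 SD, cut at about 40% in these data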;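 also: peak over basal fluorescence ratio in a 140 s read after ATP addition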
CHRM1 agonist: human M1 muscarinic receptor agonists, primary screen, Fluo-8 calcium fluorescence, CHO-K1 cells, HTS; CHO-K1 hM1, agonist mode; 0% DMSO, 100% acetylcholine EC100; activation, % at 3 µM; 360,000 tested, 0.33% active;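 active = activation above the run's mean compound activation plus 3 SD, cut at about 16% in these data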;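 also: peak over basal fluorescence ratio within a 140 s kinetic read after compound addition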
CHO-K1 Ca ag: counter-screen for M1 agonists: effect in parental CHO-K1 cells | activation, % at 3 µM | Fluo-8 calcium fluorescence; scaled to maximal ATP response, vehicle zero | AID 602248, 2012 | 360,000 tested, 0.48% active; in the data active = activation above about 15%;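 also: untransfected CHO-K1 host cells lacking M1 receptor as counterscreen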
Hits are given with their value; – = inactive; · = no result given. The list is not random: actives were taken first. Their share in the collection is about 2.4%.

SMILES | M1 PAM | CHO-K1 Ca antag | CHRM1 antagonist | CHO-K1 Ca PAM | CHRM1 agonist | CHO-K1 Ca ag
Cc1ccc(C(C)NC(=O)COC(=O)C2=COCCO2)cc1C (stereo not given) | – | – | – | – | – | –
O=C(NCC(c1ccco1)N1CCCC1)c1ccc(S(=O)(=O)Nc2ccc(F)cc2)cc1 (stereo not given) | – | – | 49.6 | – | – | –
Cc1cc(C)n(-c2nc(Nc3ccccc3C(F)(F)F)nc(-n3nc(C)cc3C)n2)n1 | – | – | – | – | – | 19
COc1ccc(OC)c(-c2nnc3n2N=C(c2ccc(OC(F)F)c(OCC4CC4)c2)CS3)c1 | – | – | 39.7 | – | – | –
CNC(=O)COC(=O)c1ccccc1Oc1ccccc1 | – | 28.7 | – | – | – | –
CC(C)(CNC(=S)NCCc1ccccc1)CNC(=S)NCCc1ccccc1 | – | 27.6 | – | – | – | –
CN(C)CC/C=C1/c2ccccc2CS(=O)(=O)c2ccccc21 | – | – | 66 | – | – | –
Cn1nc(-c2ccccc2)cc1NC(=O)[C@@H]1O[C@H](CO)[C@H](O)[C@H](O)[C@H]1O | – | – | – | – | – | –
O=C(c1ccc(CS(=O)Cc2ccc(Cl)cc2)o1)N1CCN(C2CCCCC2)CC1 (stereo not given) | – | – | – | – | – | –
CN(C(=O)COC(=O)c1nc(-c2ccccc2)n(-c2ccccc2)n1)C1CCS(=O)(=O)C1 (stereo not given) | – | – | 64.3 | – | – | –
CC(C)N1CCC1(C)C(=O)Nc1nccc2cccnc12 (stereo not given) | – | – | – | – | – | –
CCOc1cccc(OCCOCCN(C)C)c1 | – | – | – | – | – | –
CC1(C(=O)NS(=O)(=O)c2ccc(C#N)cc2)CCN1C(=O)Cc1ccccc1Cl (stereo not given) | – | – | – | – | – | –
Cc1cc(C)cc(NC(=O)C2CCN(C(=O)c3cccs3)CC2)c1 | – | – | – | – | – | –
CN(C)CCC1Sc2ccccc2Oc2ccccc21 (stereo not given) | – | – | 48 | – | – | –
CCCOc1ccc(C(=O)CCC(=O)OCC(=O)N2CCN(S(=O)(=O)c3ccc(C)cc3C)CC2)cc1 | – | – | – | – | – | –
CN(CC(=O)Nc1ccc(Cl)c(Cl)c1)C(=O)/C=C/c1ccc(F)cc1 | – | 25.5 | – | – | – | –
CN(C)CCNc1nc2sc3c(c2c(=O)n1Cc1ccccc1)CCCCC3 | – | – | 73 | – | – | –
COc1ccc(CCNC(=O)c2cc3c(=O)n4ccccc4nc3n(Cc3ccco3)c2=N)cc1OC | – | 28 | – | – | – | –
CCOc1ccc(CNC(=S)NCc2ccc(OCC)cc2)cc1 | – | – | – | – | – | –
Cc1ccsc1C(=O)NNC(=O)COc1ccccc1Cl | – | 31 | – | – | – | –
O=C(CN1CCCCCC1)N1c2ccccc2Sc2ccccc21 | – | – | 99 | – | – | 16
COc1ccc([C@H]2C[C@@H](O)[C@H](n3cc(COC(=O)c4ccccc4)nn3)CN2CC2CCCCC2)cc1 | – | – | – | – | – | –
OC[C@@H]1CN(Cc2cccc(C(F)(F)F)c2)C[C@H](n2cnc3c(NCc4ccco4)ncnc32)O1 | – | – | – | – | – | –
Fc1ccc(CNc2ncnc3cc(Cl)ccc23)cc1 | – | – | – | – | – | 16.0
SMILES | M1 PAM | CHO-K1 Ca antag | CHRM1 antagonist | CHO-K1 Ca PAM | CHRM1 agonist | CHO-K1 Ca ag
O=C(CCN1CCN(c2ccc([N+](=O)[O-])cc2)CC1)c1ccc(Cl)cc1 | – | – | 38 | – | – | –
Cc1c(CCOC(=O)CC23CC4CC(CC(C4)C2)C3)sc[n+]1Cc1ccccc1 | – | – | 98.9 | – | – | –
CCNc1nc(NC(C)C)nc(N(C#N)Cc2ccccc2)n1 | – | – | – | – | – | 16
COc1ccc(C(C(=O)NCc2ccccc2)N(Cc2ccco2)C(=O)c2snc(C(N)=O)c2N)cc1 (stereo not given) | – | – | 33 | – | – | –
CCCOc1ccc(C(=O)NCC(c2cccs2)N(C)C)cc1 (stereo not given) | – | – | – | – | – | –
CC(C)(C)c1cc(C2=CSC3=NCCN23)cc(C(C)(C)C)c1O | – | – | 36 | – | – | –
CC(N)c1csc(Nc2ncccn2)n1 (stereo not given) | – | 25 | – | – | – | –
COc1ccc(C(c2nnnn2C(C)(C)C)N2CCN(C/C=C/c3ccccc3)CC2)cc1 (stereo not given) | – | – | – | – | – | –
Cc1ccc2c(C)c(C(=O)N(Cc3ccccc3)C3CCS(=O)(=O)C3)oc2c1 (stereo not given) | – | – | – | – | – | –
CCCNC(=O)C1(C)CCN(Cc2ccc(Oc3ccccc3)cc2)C1 (stereo not given) | – | – | – | – | – | –
O=S(=O)(c1ccccc1)N(CC1CO1)c1ccccc1 (stereo not given) | – | – | – | – | – | 15.7
O=C(Nc1cccc(C(=O)O)c1)/C(=C\c1cccc([N+](=O)[O-])c1)NC(=O)c1ccc(Br)cc1 | – | – | 61 | – | – | –
CC1C(=O)OC2C1CCC1(C)C3(C)C(=O)C=CC213 (stereo not given) | – | – | – | – | – | –
CNc1nc2c(c(=O)[nH]c(=O)n2C)n1CCCc1ccccc1 | – | – | – | – | – | –
COCCn1c(C)cc(C(=O)COC(=O)/C=C/c2c(C)nn(C3CCS(=O)(=O)C3)c2Cl)c1C (stereo not given) | – | – | – | – | – | –
COc1cc(C(=O)NCC(c2cccs2)N2CCOCC2)ccc1OCc1ccc(Cl)cc1 (stereo not given) | – | – | – | – | – | –
CS(=O)(=O)c1ccccc1C(=O)Nc1cccc2ncccc12 | – | – | – | – | – | –
CCOC(=O)c1oc2ccc(Br)cc2c1COC(=O)C1=COCCO1 | – | – | 57 | – | – | –
CCOc1ccc(CCNC(=O)CN2CCN(Cc3ccccc3C)C2=O)cc1OCC | – | – | – | – | – | –
COC(=O)Cc1ccc(NC(=S)N2CCN(CCO)CC2)cc1 | – | – | – | – | – | –
CCOC(=O)c1ccc(N=C2C(=S)N(c3ccc(C(=O)OCC)cc3)C(=N)N2/N=C/c2ccccc2)cc1 | – | – | 99 | – | – | –
Cc1ccc2c(c1)c1c(n2CC(O)CN2CCCCC2C)CCCC1 (stereo not given) | – | – | 42 | – | – | –
